Screen size: about 190,000 compounds; about 2,000 (1.1%) were called active. The full list was thinned out, with actives kept by preference. Values without a mark were called inactive.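 Rule for the calls: active = activation above a set limit, based on mean plus 3 SD of controls (cut at about 140% in these data); inconclusive = one replicate above the limit, the other below; inactive = the rest.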
Assay: activators of APP 5'UTR luciferase reporter, primary screen, SH-SY5Y cells (AID 1276)
Settings: SH-SY5Y APP 5'UTR luciferase reporter, luminescence; at 2 µM; stronger effect = higher value; zero percent = DMSO vehicle wells

SMILES | activation
COc1cc(Cl)c(C)cc1NC(=O)[C@@H]1CCCN1C(=O)c1cccs1 | -25.6%
Cc1cc(Oc2ccc(Cl)cc2)nc(SCC(=O)c2ccccc2)n1 | 11.5%
O=C(Nc1cccc(Cl)c1N1CCOCC1)c1ccc2c(c1)OCCO2 | 12.9%
O=C(NNc1ncnc2c1cnn2-c1ccccc1)c1ccco1 | 6%
O=C(Nc1ccc2oc(-c3ccccc3F)nc2c1)c1ccco1 | 146% (active)
COc1ccc2nc(Nc3nc(-c4cc5ccccc5oc4=O)cs3)sc2c1 | 33%
COc1cc(/C=N/NC(=O)c2cc(C)n(-c3ccc(F)cc3)c2C)cc(OC)c1O | 0.41%
CCCCOc1ccc(C(=O)NCC(=O)OCC(=O)N2CCN(S(=O)(=O)c3ccc(C)cc3C)CC2)cc1 | -1.98%
CCOC(=O)c1sc(NC(=O)c2ccncc2)nc1C | 7.58%
O=C(COC(=O)[C@H](Cc1ccccc1)NC(=O)c1cccs1)Nc1cc(F)ccc1F | 12.5%
c1ccc(C2=Nc3cccc4cccc(c34)N2)cc1 | -8.18%
c1ccc(Nc2nc(-c3ccncc3)cs2)nc1 | 158% (active)
Cc1cccc(OCCC(=O)Nc2cc(S(=O)(=O)N3CCCCC3)ccc2N2CCOCC2)c1 | 11.1%
CC(C)c1nc2sc3c(c2c(=O)n1N)CC(C)(C)OC3 | 17.6%
N/C(=N\OC(=O)c1cc(-c2ccccc2)nc2ccccc12)c1ccncc1 | 7.36%
O=C(NNC(=O)c1cc2c(s1)CCCC2)c1ccccc1 | 43.3%
CCOc1ccc(Nc2nc(Cl)nc(N3CCN(c4ccc(OC)cc4)CC3)n2)cc1 | -9.55%
Cc1noc(C)c1/C=N/Nc1ccc2ccccc2n1 | 169% (active)
O=C(Nc1ccc(Oc2ccccc2)cc1)c1ccco1 | 163% (active)
COc1cccc(-c2nc(S(=O)(=O)c3ccccc3)c(N3CCOCC3)o2)c1 | 10.7%
CN1C(=O)/C(=C\c2ccc(-c3ccccc3)o2)SC1=S | 5.23%
CCOCCCNC(=S)N1CCC(NC(=O)C2CCCCC2)CC1 | -16.3%
Cc1ccc(NC(=O)COC(=O)CCc2nc3ccccc3n2-c2ccccc2)c(C)c1 | 11.8%
COc1ccc(C)cc1NC(=O)CSc1nc(SC)ns1 | -17.1%
CC(NC(=O)Nc1ccc2c(c1)OCO2)c1ccncc1 (centres undefined) | 12.1%

SMILES | activation
CCCC(=O)Nc1cccc(-c2cn3ccsc3n2)c1 | 20.7%
CCc1ccc2oc(-c3ccc(N)cc3)nc2c1 | 141% (active)
CC(=O)NC(CC(=O)O)c1ccc(F)cc1 (centres undefined) | 5.81%
Cc1cccc(NC(=O)/C=C/c2ccc3c(c2)OCO3)n1 | 118%
O=C(CSc1nnc(SCc2ccc(Cl)cc2)s1)N/N=C/c1ccccc1Cl | -2.73%
CCOc1ncccc1C(=O)OCc1cn2cc(Cl)ccc2n1 | -0.86%
Cn1nnc2cc(C(=O)NCCC3=CCCCC3)ccc21 | 174% (active)
O=C(Cc1ccc(-c2ccccc2)cc1)NC(c1ccccc1)c1ccccc1 | 12.7%
Cc1ccc(-c2nc3ccccc3[nH]2)cc1N | 201% (active)
CCc1nc2ccccc2c(C(=O)OC2CCCCC2=O)c1C (centres undefined) | 2.83%
O=C(Nc1nc(-c2ccc(-c3ccccc3)cc2)cs1)c1cnccn1 | 11%
CCOc1ccc(-c2nnc(-c3ccco3)o2)cc1 | 147% (active)
Cc1ncc(CC(=O)n2cc(C(=O)c3cc(Cl)ccc3O)cn2)s1 | 6.84%
CC(=O)c1ccc(-c2nnc(CCC(=O)N(C)Cc3cnc4ccccn34)o2)s1 | -5.43%
CN1CCN(c2nc(Nc3ccc(O)cc3)nc3ccccc23)CC1 | 18.9%
COc1ccc(Nc2ncc(F)c(N3CCOCC3)n2)cc1 | 153% (active)
COc1ccc(C2CC(c3ccccc3)=NN2C(=O)COC(=O)COc2ccccc2)cc1 (centres undefined) | 0.61%
Cc1ccccc1Nc1nc(N)nc(CSc2nnc3ccccn23)n1 | 59.9%
CCN(CC)CCOC(=O)c1ccc(NC(=O)CNC(=O)c2ccccc2)cc1 | 18.8%
Cc1cccc(/C(N)=N/OC(=O)c2ccccc2Cl)c1 | 206% (active)
C/C(=N\Nc1nc2ccccc2[nH]1)c1cccs1 | 150% (active)
O=C(Cc1ccccc1)NNC(=O)C1CCN(c2ncccn2)CC1 | 18.4%
Cc1ccc(NC(=O)CSc2nc(CSc3ccc(C)cc3)cc(=O)[nH]2)cc1 | 7.62%
NNC(=O)c1cnn(-c2ccccc2)c1C(F)(F)F | 15.9%
CCOc1ccc2nc(SC(CC)C(=O)Nc3cc(C)on3)sc2c1 (centres undefined) | 1.9%

SMILES | activation
COc1ccccc1NC(=O)C1=C(C)NC(=O)NC1c1ccc(C)s1 (centres undefined) | 12.8%
COc1cc([N+](=O)[O-])ccc1NC(=S)N1CCN(c2ccccn2)CC1 | -4.93%
CCN1CCC(=NNC(=O)c2ccc(C)c([N+](=O)[O-])c2)CC1 | -0.15%
O=C(NCc1nnc(SCC(=O)N2CCC(Cc3ccccc3)CC2)o1)c1ccco1 | -6.49%
COc1cc(C(=O)Nc2cc(C(F)(F)F)ccc2-n2cncn2)cc(OC)c1OC | 0.9%
C=CCn1c(CCNC(=O)c2cccs2)n[nH]c1=S | -1.77%
O=C(Nc1ccc2nc3n(c(=O)c2c1)CCCCC3)c1ccccc1Cl | 22%
N=C1C(c2nc3ccccc3s2)=C(O)CN1NC(=O)c1ccc([N+](=O)[O-])cc1 | 150% (active)
COc1cc(NC(=O)CN(C)S(=O)(=O)c2ccc3nc(C)sc3c2)cc(OC)c1 | 17.7%
CCC1(C(=O)c2ccccc2)C(c2cccc([N+](=O)[O-])c2)C1(C(=O)OC)C(=O)OC (centres undefined) | -17.3%
COc1cccc(/C=C/c2ccc3ccccc3n2)c1OC(C)=O | 131%
CC(=O)c1ccc(S(=O)(=O)Nc2ccc(C(=O)NCC(c3ccccc3)N(C)C)cc2)cc1 (centres undefined) | -1.54%
O=C(NC1CCCC1)c1ccc(Br)s1 | -4.11%
CCOC(=O)c1cc2c(=O)[nH]c(C(Cl)(Cl)Cl)nc2o1 | 5.69%
Cc1ccc(-c2cc(N)on2)cc1 | -4.88%
O=C(O)c1ccc2c(c1)C(=O)N(NC(=O)c1ccc(O)cc1)C2=O | -2.99%
CCOc1cccc(-n2nnnc2-c2ccc(OC)cc2)c1 | -65.8%
COc1ccc(-n2nnnc2SCC(=O)Nc2ccccc2)cc1 | 6.08%
COc1nc(N(C)C)nc(N2CC(=O)N(CCNS(=O)(=O)c3ccc(C)cc3)C2=N)n1 | -1.55%
Cc1ccc(C(=O)OC(C)CN2CCOCC2)cc1 (centres undefined) | -15.7%
CCOc1ccc2nc(NCCNS(=O)(=O)c3ccccc3)c(C#N)cc2c1 | 6.65%
CC(O)C(NS(=O)(=O)c1ccc(Cl)cc1)C(=O)OCc1cc([N+](=O)[O-])cc2c1OCOC2 (centres undefined) | 22.7%
O=C(CC1SCCNC1=O)Nc1ccc(Cl)c(Cl)c1 (centres undefined) | -7.34%
CCCNS(=O)(=O)c1ccc(CCC(=O)N2CCCC2)cc1 | 4.45%
Cc1nn(Cc2ccc(F)cc2)c(C)c1NC(=O)c1cccnc1Cl | 10.3%

SMILES | activation
COc1ccc(-n2c(C)cc(C(=O)CSc3nnc(-c4cccs4)o3)c2C)cc1 | -0.59%
COc1ccc(N2C(=O)CC(Sc3n[nH]c(-c4ccc(C)cc4)n3)C2=O)cc1 (centres undefined) | 14.7%
Cc1cc(C)c2nc(NC(=O)C3CCCO3)sc2c1 (centres undefined) | 159% (active)
O=[N+]([O-])c1ccc2oc(-c3cccc(O)c3)nc2c1 | 184% (active)
O=C(Nc1ccc2nccnc2c1)c1ccco1 | 39.6%
CCCOc1ccc(C(=O)NCCc2ccccc2)cc1 | 156% (active)
CCOc1cccc(/C=C/c2ccc3ccccc3n2)c1OC(C)=O | 216% (active)
Clc1ccc2nc(CSc3ccccc3)cn2c1 | 216% (active)
COc1ccc(C(=O)/C=C/Nc2ccccn2)cc1 | 134%
CCN(CC)CCNC(=O)c1ccc(NS(=O)(=O)c2ccc3c(c2)OCCO3)cc1 | 12.6%
COC(=O)c1ccc(NC(=O)c2ccco2)cc1 | 120%
COC(=O)c1sc(NC(=O)c2csc3c2CCCC3)nc1C | 95.3%
CCOc1ccc2nc(Nc3nc4ccc(NC(C)=O)cc4s3)sc2c1 | -5.77%
COc1ccc(Sc2nc(-c3ccccc3)ncc2OC)cc1 | -14%
CCn1c2ccccc2c2cc(CC(N)=O)ccc21 | -15%
Cc1ccc2nsnc2c1S(=O)(=O)N1CCCC1C(=O)O (centres undefined) | -2.44%
Cc1cccc(NC(=O)c2nnn(-c3cccc(C(F)(F)F)c3)c2N)c1 | 27.1%
CC(NCc1nc2ccccc2n1C)C12CC3CC(CC(C3)C1)C2 (centres undefined) | 9.64%
CC(C)(C)NS(=O)(=O)c1ccc(NC(=O)NC2CCCCC2)cc1 | -13.3%
COc1ccc(S(=O)(=O)N(C)C)cc1NC(=O)CSc1ncccn1 | -3.15%
COc1ccc(/C=N/N=C/c2c[nH]c(=O)c(C#N)c2Nc2ccccc2)cc1 | -8.9%
Cc1cccc(-n2ncc3c(N4CCc5ccccc54)ncnc32)c1 | 25.5%
COc1ccc(-c2[nH]nc(-c3ccccc3)c2-c2nc3ccccc3[nH]2)cc1 | -4.36%
CCOC(=O)c1ccc(NC2Nc3cc(C)nn3S2)cc1 (centres undefined) | 4.66%
